# Screening data (PubChem)
# Hits are enriched below; roughly 5.7% of the tested compounds scored in any of these assays.
# rCAG RNA binder – binders of r(CAG) RNA repeats, primary screen, biochemical, fluorescence; r(CAG) RNA repeat, TO-PRO-1 dye displacement fluorescence; inhibition, % at 3 µM; 370,000 compounds, 1.3% hits; AID 651821, 2012;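 active = inhibition above the plate cutoff, the mean of all test compounds on that plate plus 3 SD, cut at about 35% in these data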;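 also: 0% = DMSO alone and 100% = 100 µM mitoxantrone as full dye displacement; higher means more dye released from RNA so lower well fluorescence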
# MPTP block – mitochondrial permeability transition pore inhibitors, primary screen, biochemical, isolated mouse mitochondria, absorbance. 360,000 compounds, 1.4% hits. inhibition, % at 10 µM. Ca2+ swelling absorbance, 30 min;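 active = inhibition of 50% or more, scaled per plate between neutral and stimulator controls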;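 also: 0% = DMSO wells given calcium and 100% = 1 mM EGTA wells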
# FAS TE block – FAS thioesterase domain inhibitors, primary screen, biochemical, fluorescence intensity, uHTS; Fatty acid synthase (Homo sapiens), P49327; recombinant FAS-TE, OMFH fluorogenic substrate, fluorescence endpoint; inhibition, % at 15 µM; 360,000 compounds, 0.67% hits;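 active = compounds whose normalised, plate-corrected inhibition of enzyme fluorescence in the single-dose primary screen is 50% or more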;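 also: 0% = DMSO with enzyme and 100% = substrate without enzyme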
# Myeloid diff MLP – induction of myeloid progenitor differentiation, primary screen, cell-based, flow cytometry, MLPCN library; AID 624256, 2012; ER-HoxA9 myeloid progenitors, lysozyme-GFP differentiation; 360,000 compounds, 1% hits; calls only at 10 µM;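 active = normalized GFP-positive differentiation at or above the plate's own cutoff, the solvent-only control mean plus 3 SD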;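 also: cells exposed to compound for four days before flow analysis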
# GRIN3A LBD mod – binders of NR3A ligand-binding domain, primary screen, biophysical, differential scanning fluorimetry, uHTS | Glutamate receptor ionotropic, NMDA 3A (GRIN3A) ligand-binding domain | NR3A LBD differential scanning fluorimetry, Tm shift; 0% = protein alone, 100% = glycine-bound protein | Tm shift relative to glycine control, % at 25 µM | 340,000 compounds, 2.5% hits | AID 1259313, 2017;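 active = melting temperature shift of at least 10% of the positive control shift, at one fixed dose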
# The depositor's hits bear a star; i = inactive; ? = inconclusive; . = no result given; + = active, no number.
SMILES,rCAG RNA binder,MPTP block,FAS TE block,Myeloid diff MLP,GRIN3A LBD mod
COCCCNC(=O)C[C@H]1C[C@@]2(C(=O)OC)C(=C[C@H](C3CCCC3)O[C@@H]2C)N(Cc2ccccc2)C1=O,0,.,.,.,.
COc1ccc2nc(Nc3nc(C)c(C(C)=O)s3)sc2c1,34,9,0,i,11*
CNc1snc(C)c1C(=O)OCC(=O)c1ccc(OC)c(F)c1,3,12,6,i,2
O=C(N/N=C/c1ccc[nH]1)c1cc2ccccc2cc1O,33,0,0,i,11*
CCn1cc(C(=O)N2CCCC(C(=O)c3cccc(C(F)(F)F)c3)C2)cn1 (stereo not given),-1,1,-5,i,.
O=C(Nc1cccc(O)c1)c1cc2nc(-c3ccccc3)cc(-c3ccccc3)n2n1,7,-4,-3,i,20*
O=C(CNc1cccc(C(F)(F)F)c1)N/N=C/c1cccc(Br)c1,2,16,28,i,29*
COc1cc(/C=C2\SC(=Nc3ccc(Cl)c(C(=O)O)c3)NC2=O)c(Br)c(Br)c1O,7,-1,-18,i,13*
CCOc1ccc(CCNC(=O)CCS(=O)(=O)c2ccc(C)cc2)cc1OCC,-10,0,-4,i,1
CS(=O)(=O)c1ccc2nc(NC(=O)c3ccc(Cl)cc3)sc2c1,3,2,0,i,8
Cc1nn(-c2ccccc2)c(C)c1/C=N/NC(=O)CSc1nnc(SCc2cccc3ccccc23)s1,6,4,36,i,16*
CC(C)CC(=O)N1CCN(c2ccc(NC(=O)c3ccco3)cc2)CC1,-8,1,-3,i,13*
CCCCCCCCN1C(=O)[C@@H](CC(=O)N2CCN(C(=O)C3CC3)CC2)C[C@@]2(C(=O)OC)C1=C[C@H](C(C)(C)C)O[C@@H]2C,7,.,.,.,.
CC(=O)N1c2cc(S(=O)(=O)Nc3c(C)n(C)n(-c4ccccc4)c3=O)c(Br)cc2CC1C (stereo not given),1,.,.,.,.
COc1ccc(CCNC(=O)c2ccc(Cl)cc2)cc1,-5,-1,-1,i,-31
COC(=O)CC[C@@H](/C=C/C(=O)OC(C)(C)C)Sc1ccc(C(C)(C)C)cc1,3,.,.,.,.
Cc1cc(Br)cn2c(Cc3cccc(F)c3)c(-c3ccco3)nc12,24,.,.,.,.
Cc1ccc(NC(=O)c2ccc(CS(=O)(=O)Cc3ccccc3C)o2)cc1C,11,.,.,.,.
O=C(Nc1nc(-c2ccc(F)cc2)cs1)c1ccc(N2C(=O)CCC2=O)cc1,3,0,0,i,25*
O=C(C(=NNc1ccccc1)c1ccccc1)c1ccccc1,2,0,29,i,-16
O=C(c1ccco1)N1CCN(c2ncnc3scc(-c4cccs4)c23)CC1,.,2,8,+,1
Cc1ccc(NC(=O)CCn2c(=O)[nH]c3ccsc3c2=O)cc1,4,2,-3,i,-1
Cc1ccc(-c2c(C)n([O-])c3c([n+]2=O)CCCC3)o1,1,-3,-7,i,-1
O=C(Nc1ccccc1C(=O)N/N=C/c1ccncc1)c1ccccc1,0,2,-6,i,2
O=C(Nc1ccccc1O)c1ccc(NC(=O)C2CC2)cc1,-1,1,-1,i,23*
SMILES,rCAG RNA binder,MPTP block,FAS TE block,Myeloid diff MLP,GRIN3A LBD mod
Cc1ccc(NC(=O)CSc2n[nH]c(C)c2[N+](=O)[O-])cc1C,16,40,-2,i,19*
C[C@H]1CN([C@@H](C)CO)C(=O)CCCn2cc(nn2)CO[C@@H]1CN(C)C(=O)c1ccccc1,2,.,.,.,.
O=C(Nc1ccc(NC(=O)c2cc3ccccc3o2)cc1)c1ccc2c(c1)OCCO2,1,0,4,i,21*
COc1cc(/C=N/NC(=S)NCc2ccco2)cc(OC)c1OC,-2,0,-1,i,58*
CN(CCCS(=O)(=O)[O-])c1ccc(/C=C/c2ccc3ccccc3[n+]2C)cc1,3,3,-5,i,0
Oc1ccc(N=Cc2ccc(-c3cccs3)s2)cc1,22,-1,6,i,27*
C[C@H](CO)N1C[C@H](C)[C@@H](CN(C)C(=O)Nc2ccc(C(F)(F)F)cc2)Oc2c(NC(=O)Nc3ccccc3)cccc2C1=O,17,-1,64*,i,15*
O=C(Nc1ccc2nc(-c3ccco3)[nH]c2c1)c1ccco1,0,-2,-5,i,-2
CCCCNC(=O)C[C@@H]1C[C@@]2(C(=O)OCC)CCC=C2N(Cc2ccc(Cl)cc2Cl)C1=O,4,0,12,i,.
Cc1cc(NC(=O)CCC(=O)N(Cc2ccco2)C2(C(=O)NC3CCCCC3)CCCC(C)C2)no1 (stereo not given),1,0,-3,i,0
Cc1cc(-c2ccco2)c(C#N)c2nc3ccccc3n12,18,-2,-24,+,-3
CC(c1ccccc1)n1cc(C(=O)NCCCN2CCCC2)nn1 (stereo not given),2,.,.,.,.
CC(C)CC(C(=O)O)N1C(=O)C2C3c4ccccc4C(c4ccccc43)[C@@H]2C1=O (stereo not given in full),18,0,-3,i,-1
CCSc1nc(=S)cc(C)[nH]1,0,0,-4,i,10*
CCCCCCNC(=O)CC(c1ccccc1)c1cc(Br)ccc1O (stereo not given),4,4,46,i,12*
CCCn1c(=O)c(C(=O)N/N=C/c2ccc(F)cc2)c(O)c2ccccc21,-2,0,-4,i,19*
C=CCc1cccc(OC)c1OCCOCCn1ccnc1,0,-1,-10,i,12*
CCC(C)(C)C1CCc2nc3ccccc3c(C(=O)OC(C)C(=O)Nc3c(C)n(C)n(-c4ccccc4)c3=O)c2C1 (stereo not given),6,-1,38,+,-3
CCC(=NCCc1c(C)[nH]c2ccccc12)C1=C(O)CC(c2ccccc2)CC1=O (stereo not given),-3,4,26,?,16*
O=C(CC1SC(=Nc2ccccc2)N(CCc2c[nH]c3ccccc23)C1=O)Nc1ccccc1F (stereo not given),9,0,27,i,21*
CCSc1n[nH]c(=O)n1C,1,.,.,.,.
O=C(Nc1cccc([N+](=O)[O-])c1)c1ccc2nc(N3C(=O)CCC3=O)sc2c1,32,2,10,i,-2
CC(C)(C)c1ccc(-c2cc(NC(=O)Cc3c[nH]c4ccccc34)ccc2Nc2cccnc2)cc1,17,.,.,.,.
CCn1c(SCc2nc3sc(C(=O)O)c(C)c3c(=O)[nH]2)nnc1-c1ccc(Cl)cc1,15,-2,-6,.,-1
COc1cccc(-c2nc(-c3ccc(C(=O)O)cc3)no2)c1,2,1,-17,i,-1
COc1ccc(O)c(/C=N/NC(=S)NCCc2ccccc2)c1,15,4,8,.,36*
O=C(Nc1cccc(C(F)(F)F)c1)c1ccco1,2,5,-4,i,-3
CC(=O)Nc1nc(C)c(CCC2OCCO2)c(=O)[nH]1,-3,0,-1,i,12*
